Measured values taken from PubChem BioAssay AID1566 (Sanford-Burnham Center for Chemical Genomics, 2009).
Among all 290,000 compounds or so, about 1,800 (0.62%) were called active. Cut-off read from the data, not from the text of the source: active = inhibition above about 50%; inactive = the rest. The entries come from a sample that favours actives as a whole.

Assay: inhibition of NOD2-driven NF-kB reporter – cell-based, luminescence, uHTS, HEK293 (AID 1566)
Settings: HEK293 NOD2/NF-kB luciferase reporter, at 4 µM, stronger effect = higher value

inhibition, active:
Cc1cc(/C=C2\Cc3ccccc3C2=O)c(C)n1-c1ccccc1 59.1%
O=c1oc2ccccc2cc1-c1cn(-c2ccccc2)c(=S)[nH]1 80.6%
Cc1cc(C)c[n+](C(C)C(=O)c2ccc(-c3ccccc3)cc2)c1 (stereo unspecified) 53.1%
C=CCc1cccc(/C=N/NC(=O)C[n+]2ccccc2)c1O 53.2%
COc1ccccc1/C=C/C(=O)/C=C/c1ccccc1O 50.2%
COc1ccc(NC(=O)c2cc([N+](=O)[O-])ccc2O)cc1 70.6%
COc1ccc(CCNC(=O)Nc2cccc([N+](=O)[O-])c2)cc1 79.5%
Cc1ccc2nc(NC(=O)CSCC(=O)OCC(=O)c3ccccc3)sc2c1 51.5%
CNc1nnc(-c2cc3cc(Cl)ccc3oc2=O)s1 94.4%
COc1ccc([N+](=O)[O-])c(S(=O)(=O)c2ccc(Cl)cc2)n1 60.3%
CCCc1cc(C(=O)Nc2ccc(C(=O)c3ccccc3)cc2)n(C)n1 54.7%
COc1ccc(S(=O)(=O)N/N=C\c2ccc([N+](=O)[O-])o2)c(OC)c1 52.1%
Nc1ccc(-c2nc3c(Cl)cc(N)cc3[nH]2)cc1 55.1%
c1ccc(-c2ccc(-c3nc(-c4ccccn4)no3)cc2)cc1 67%

inhibition, inactive:
O=C(O)c1ccc2c(c1)CCC2 25.5%
COC(=O)CSc1nnc(CNC(=O)c2ccc(S(=O)(=O)N3CCCCC3)cc2)n1C 12.8%
CCOC(=O)C1=NN(c2ccccc2)C2C(=O)N(c3ccccc3OC)C(=O)C12 (stereo unspecified) 21.2%
COCCCn1c(SCC(=O)Nc2ccc(NC(C)=O)cc2)nc2sc3c(c2c1=O)CCC3 11.9%
CN1/C(=C\C=C(/C#N)C(=O)Nc2ccccc2F)C(C)(C)c2ccccc21 23.2%
CC(=O)NNC(=S)NC(=O)c1cccc([N+](=O)[O-])c1 14.7%
Cc1c(CCC(=O)O)c(=O)oc2c(C)c(OCc3cc4c(cc3Cl)OCO4)ccc12 35%
O=C(CCl)N(c1ccccc1)C1CCS(=O)(=O)C1 (stereo unspecified) 1.5%
c1cncc(CNc2ncnc3sccc23)c1 21.1%
Cc1cc(NC(=O)CSc2nc3ccccc3c(=O)n2Cc2ccccc2)no1 9.6%
CCC1(CC)NC(=O)N(CC(=O)NC(=O)NCc2ccccc2)C1=O -0.6%
O=C(/C=C/c1cn(-c2ccccc2)nc1-c1cccnc1)N1CCCCC1 10%
C=CCN(c1ccc(C(=O)Nc2ccc(NC(C)=O)cc2)cc1)S(C)(=O)=O 15.2%
COc1ccc(C)cc1S(=O)(=O)N(CC(N)=O)Cc1ccccc1 -4.4%
Cc1ccc(C)c(Sc2ccc(NC(=O)CCl)cc2)c1 -19.5%
CCOC(=O)c1ccc(CC(=O)c2ccc(O)c(O)c2O)o1 8.3%
Cc1csc2c(NC3CCN(Cc4ccccc4)CC3)ncnc12 34.1%
CCOC(=O)c1sc2nc(C)nc(NCc3ccccc3)c2c1C 22%
CCOc1ccc(-c2nc3n(c(=O)c2C#N)CCS3)cc1 -0.8%
COc1ccc(C(C)(C)C)cc1S(=O)(=O)n1ccnc1C 9%
Cc1nc2ccccc2c2oc(C(=O)NCc3ccc4c(c3)OCO4)cc12 45.9%
Cc1ccc(S(=O)(=O)NNC(=O)c2ccccc2O)cc1 8.4%
COc1ccc(-c2nnc(SCC(=O)NC3CCCCC3)o2)cc1 6%
O=C(Nc1nnc(S(=O)(=O)N2CCCCC2)s1)c1ccc(Cl)cc1 47.8%
COc1ccc(CC(NC(C)=O)C(=O)NC2CCN(C(=O)C3CCCCC3)CC2)cc1OC (stereo unspecified) 13.5%
Cc1onc(-c2ccccc2)c1C(=O)N1CCOC12CCN(c1cccc(F)n1)CC2 14.4%
COc1ccccc1OCCCOc1ccc(/C=C2\SC(=O)NC2=O)cc1OC 32%
COc1ccc(C(=O)N/N=C/c2c(CO)cnc(C)c2O)cc1 -27.8%
Cc1cc(C)nc(N(C#N)Cc2cccc([N+](=O)[O-])c2)n1 15.2%
CCn1cc(CNC(=O)c2ccc3nc(Cc4ccccc4F)oc3c2)cn1 24.7%
O=C(O)c1ccccc1C(=O)c1ccc(Cl)cc1 1%
CC(C)CNC(=O)CSc1nc2scc(-c3ccccc3)c2c(=O)[nH]1 37.7%
Cc1ccc(Oc2nc3ccccn3c(=O)c2/C=C(\C#N)C(=O)NC2CCS(=O)(=O)C2)c(C)c1 (stereo unspecified) 0.4%
CC1CCCN(C(=O)c2nn(C)c3c2CSc2ccccc2-3)C1 (stereo unspecified) 8%
CCc1c(C)sc(NC(=O)c2cc(C)on2)c1C#N -59.7%
CN=c1scc(-c2cccs2)n1/N=C/c1ccc(O)c(O)c1O -25.9%
O=C(CCSc1nc(-c2ccco2)cc(C(F)(F)F)n1)N1CCN(c2ccccc2)CC1 -17.1%
CCc1sc(NC(C)=O)nc1-c1ccccc1 -49.5%
CCN(CC)CCn1c(=S)[nH]c2ccc(Br)cc2c1=O 7.1%
Cc1ccc(NC(=O)c2ccc3c(c2)OCCO3)cc1S(=O)(=O)Nc1cccc(Cl)c1 10.3%
CNC(=O)COC(=O)c1c2c(nc3ccccc13)CCC2 4.8%
Cc1nc2nc(SCc3ccc([N+](=O)[O-])cc3)[nH]c2cc1Br -1%
CCCn1cnnc1CNC(=O)C1CCC(=O)N(CCc2ccc(OC)cc2)C1 (stereo unspecified) -2.5%
CC(=O)Nc1ccc(NC(=O)C2CCC(CNS(=O)(=O)c3cccc4nsnc34)CC2)cc1 (stereo unspecified) -8.1%
CCN(CC)c1ccc2cc(C(C)=O)c(=O)oc2c1 -9.9%
COc1ccc(-c2nc3ccccc3n2Cc2ccccc2)cc1 -2.8%
Cc1nc2ccccc2c(=O)n1N -3.2%
CCc1ccc(S(=O)(=O)NCc2cn3ccsc3n2)s1 13.4%
CCOc1ccc(S(=O)(=O)Nc2ccc(C(=O)NCC(c3ccccc3)N(C)C)cc2)cc1 (stereo unspecified) 7.3%
Cc1ccc(SCCN2CCN(CC(C)C)CCC2=O)cc1 -18.4%
CCOC(=O)C1CCN(S(=O)(=O)c2cc(C(=O)OC)n(C)c2)CC1 18.2%
COc1ccccc1C(=O)N1CCN(c2cccc(Cl)c2)CC1 3.1%
O=C(OC1CCCCC1)c1ccc(NC(=O)C2CCCCC2)cc1 8.6%
CCCC(C(=O)NC1CCCC1)N(CC1CCCO1)C(=O)c1snc(C(N)=O)c1N (stereo unspecified) -7.3%
CC(C(=O)Nc1cc([N+](=O)[O-])ccc1Cl)N1CCN(c2ccc(O)cc2)CC1 (stereo unspecified) 1.4%
O=C(c1cc(Cl)nc2ccccc12)N(Cc1nnc(-c2ccccc2Cl)o1)C1CC1 14.2%
COc1ccc(C2NC(=O)NC(C)=C2[N+](=O)[O-])cc1OC (stereo unspecified) 9.2%
Cc1ccc(NC(=O)c2cc3ccccc3o2)cc1S(=O)(=O)N(C)C -98.2%
Clc1ccc(C2[C@H]3CN(Cc4ccc(-c5ccccc5)cc4)[C@H](c4ccccc4)C34CC2(c2ccccc2)C4)cn1 (stereo partly specified) 6.2%
Cc1nn(-c2ccccc2)c(=O)c2ccccc12 -1.4%
COc1ccc(CCNC(=O)C2CCN(S(=O)(=O)c3ccc(-n4cnnn4)cc3)CC2)cc1OC 6%
Cc1ccc(CN(CC(=O)NCCc2ccccc2)C(=O)CCCC(=O)Nc2cc(C)on2)cc1 -8.6%
CCCC(=O)NC(c1ccc(C)cc1)c1ccc2cccnc2c1O (stereo unspecified) 13%
COCc1cc(=O)[nH]c(Nc2nc3ccccc3o2)n1 -130%
O=c1c2ccccc2cnn1CCOc1cccc(Br)c1 -63.9%
COc1ccc(S(=O)(=O)N/N=C\c2ccc3c(c2)OCO3)cc1 29.5%
COc1ccc(C2NC(=S)NC(C)=C2C(=O)c2ccccc2)cc1OC (stereo unspecified) 3.4%
Cc1cc(-n2c(C)cc(C(=O)CSc3nc4ccccc4c(=O)n3Cc3ccco3)c2C)no1 18.1%
Cc1ccc(CCNC(=O)c2cc(-c3ccncc3)nc3ccc(S(=O)(=O)N4CCOCC4)cc23)cc1 -13.8%
O=S(=O)(Nc1cc(Sc2cccc3cccnc23)c(O)c2ccccc12)c1ccc(F)cc1 -2.1%
O=C(CN1C(=O)c2ccccc2S1(=O)=O)c1ccc(O)c(O)c1 42.4%
CCSc1nc(-c2ccccc2)c(C#N)c(=O)[nH]1 20%
CC1(C)CC(N2CCCC2)=CC(=[N+]2CCCCC2)C1 33.8%
O=C(N/N=C/c1ccco1)c1cccc(NC(=O)c2cccc(Cl)c2)c1 12.2%
O=C(CN1C(=O)NC2(CCCC2)C1=O)Nc1ccccc1C(F)(F)F 18.6%
CCOc1cc(/C=N/NC(=O)c2cc(C3CC3)[nH]n2)ccc1O -2.8%
CC1CCc2c(sc3ncnc(N4CCOCC4)c23)C1 (stereo unspecified) 26%
COc1cccc(-c2nc(-c3ccccn3)no2)c1 -16.1%
CC1CCc2c(sc(NC(=O)c3ccco3)c2C(=O)O)C1 (stereo unspecified) 36.1%
C[C@]12CCC3C(CC[C@H]4CC(O)CC[C@]34C)C1CC/C2=N/O (stereo partly specified) 26.5%
COc1ccc(-c2nc3ccccc3s2)cc1 -217%
COc1ccc(S(=O)(=O)N(Cc2cc3cc(C)ccc3[nH]c2=O)CC2CCCO2)cc1 (stereo unspecified) 16.6%
O=C1C=C(c2ccccc2)C[C@H](c2cccs2)[C@H]1n1cnc([N+](=O)[O-])c1 3.4%
CNC(=S)NC1CC2CCC(C1)N2Cc1ccccc1 (stereo unspecified) 0.2%
O=C(CCc1ccccc1Cl)Nc1cccc(S(=O)(=O)N2CCCC2)c1 4%
O=C(CN1CCN(S(=O)(=O)c2ccc(Cl)cc2)CC1)NC1CCCC1 -2.2%
CCCCCCn1c(NCC)nc2c1c(=O)n(C)c(=O)n2C 30%
